Test results reported in PubChem BioAssay AID1159580 (chemical genetic matrix, 2015).
Values joined by “and” are separate entries in the source; they are usually repeats but may differ in a detail not shown here. Equal entries are not always repeated. Hit rate of the full screen: of about 5,500 compounds, about 2,000 (36%) were called active. Not shown: some 18% with an inconclusive outcome. Cut-off read from the data, not from the text of the source: active = normalized growth mostly below about 0.91 (no sharp cut-off); inconclusive = no clear call, values can overlap the other calls; inactive = mostly above about 0.92. The list shows a part of the results.

Assay: chemical genetic growth profiling, strain panel (AID 1159580);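 note: tested at 20 µM; growth read once vehicle control cultures reached saturation at 30 °C; 1 = growth at the plate median or of vehicle wells; lower values mean less growth of the strain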
Details: S. cerevisiae deletion strains, growth OD

Measured: normalized growth

COc1ccc(C[C@H]2NC[C@H](O)[C@H]2OC(C)=O)cc1
active: locus YAL013W, strain DEP1, stronger effect = lower value 0.0582 | locus YAL021C, strain ccr4, stronger effect = lower value 0.397 | locus YAL026C, strain drs2, stronger effect = lower value 0.762 | locus YAL030W, strain snc1, stronger effect = lower value 0.713 | locus YBL061C, strain skt5, stronger effect = lower value 0.803 | locus YBR009C, strain hhf1, stronger effect = lower value 0.516 | locus YBR023C, strain chs3, stronger effect = lower value 0.823 | locus YBR231C, strain swc5, stronger effect = lower value 0.648 | locus YBR279W, strain paf1, stronger effect = lower value 0.869 | locus YCL011C, strain gbp2, stronger effect = lower value 0.659 | locus YCL016C, strain dcc1, stronger effect = lower value 0.791 | locus YCL069W, strain vba3, stronger effect = lower value 0.904 | locus YCR088W, strain abp1, stronger effect = lower value 0.835 | locus YDL005C, strain med2, stronger effect = lower value 0.122 | locus YDL035C, strain GPR1, stronger effect = lower value 0.222 | locus YDL074C, strain BRE1, stronger effect = lower value 0.242 | locus YDL101C, strain DUN1, stronger effect = lower value 0.306 | locus YDL134C, strain PPH21, stronger effect = lower value 0.533 | locus YDL192W, strain arf1, stronger effect = lower value 0.447 | locus YDR069C, strain doa4, stronger effect = lower value 0.117 | locus YDR101C, strain arx1, stronger effect = lower value 0.874 | locus YDR150W, strain NUM1, stronger effect = lower value 0.656 | locus YDR162C, strain NBP2, stronger effect = lower value 0.0621 | locus YDR195W, strain ref2 0.698 | locus YDR297W, strain sur2, stronger effect = lower value 0.838 | locus YDR318W, strain mcm21, stronger effect = lower value 0.7 | locus YDR334W, strain swr1, stronger effect = lower value 0.901 | locus YDR388W, stronger effect = lower value 0.161 | locus YDR392W, strain spt3, stronger effect = lower value 0.622 | locus YDR502C, strain sam2, stronger effect = lower value 0.734 | locus YEL037C, strain rad23, stronger effect = lower value 0.895 | locus YEL061C, strain CIN8, stronger effect = lower value 0.598 | locus YER015W, strain faa2, stronger effect = lower value 0.81 | locus YER016W, strain bim1, stronger effect = lower value 0.9 | locus YER167W, strain BCK2, stronger effect = lower value 0.704 | locus YFR010W, strain ubp6, stronger effect = lower value 0.104 | locus YGL086W, strain mad1, stronger effect = lower value 0.501 | locus YGL173C, strain kem1, stronger effect = lower value 0.885 | locus YGL248W, strain PDE1, stronger effect = lower value 0.298 | locus YGL253W, strain hxk2, stronger effect = lower value 0.575 | locus YGR078C, strain PAC10, stronger effect = lower value 0.523 | locus YGR135W, strain pre9, stronger effect = lower value 0.272 | locus YGR229C, strain SMI1, stronger effect = lower value 0.0868 | locus YGR252W, strain gcn5, stronger effect = lower value 0.68 | locus YHR013C, strain ard1, stronger effect = lower value 0.336 | locus YHR027C, strain rpn1, stronger effect = lower value 0.717 | locus YHR079C, strain IRE1 (second series), stronger effect = lower value 0.916 | locus YHR129C, strain ARP1, stronger effect = lower value 0.831 | locus YHR200W, strain rpn10, stronger effect = lower value 0.494 | locus YIL066C, strain RNR3, stronger effect = lower value 0.258 | locus YIL073C, strain SPO22, stronger effect = lower value 0.119 | locus YIR030C, strain dcg1, stronger effect = lower value 0.919 | locus YJL092W, strain hpr5, stronger effect = lower value 0.89 | locus YJL095W, strain BCK1 (second series), stronger effect = lower value 0.84 | locus YJL129C, strain trk1, stronger effect = lower value 0.479 | locus YJL164C, strain tpk1, stronger effect = lower value 0.622 | locus YJL166W, strain qcr8, stronger effect = lower value 0.622 | locus YJL187C, strain SWE1 (second series), stronger effect = lower value 0.32 | locus YJR043C, strain POL32, stronger effect = lower value 0.524 | locus YJR075W, strain HOC1, stronger effect = lower value 0.174
0.133 (active) and 0.945 (inactive): locus YHR030C, strain SLT2, stronger effect = lower value
inactive: locus YBR021W, strain FUR4, stronger effect = lower value 1.05 | locus YBR171W, strain sec66, stronger effect = lower value 1 | locus YBR229C, strain ROT2, stronger effect = lower value 1.01 | locus YCL029C, strain bik1, stronger effect = lower value 0.961 | locus YDL040C, strain nat1, stronger effect = lower value 1 | locus YDL185W, strain tfp1, stronger effect = lower value 0.993 | locus YDR001C, strain nth1, stronger effect = lower value 0.964 | locus YDR137W, strain rgp1, stronger effect = lower value 0.942 | locus YDR159W, strain sac3, stronger effect = lower value 1.09 | locus YDR335W, strain msn5, stronger effect = lower value 0.927 | locus YEL003W, strain gim4, stronger effect = lower value 0.984 | locus YEL061C, strain CIN8 (second series), stronger effect = lower value 0.937 | locus YER110C, stronger effect = lower value 1 | locus YER111C, strain swi4, stronger effect = lower value 0.981 | locus YER155C, strain BEM2 (second series), stronger effect = lower value 0.938 | locus YER155C, strain BEM2, stronger effect = lower value 1.01 | locus YGL078C, strain dbp3, stronger effect = lower value 0.981 | locus YGL167C, strain pmr1, stronger effect = lower value 1.02 | locus YGL227W, strain vid30, stronger effect = lower value 0.989 | locus YGL240W, strain doc1, stronger effect = lower value 0.994 | locus YHR079C, strain IRE1, stronger effect = lower value 0.921 | locus YHR094C, strain hxt1, stronger effect = lower value 1 | locus YHR142W, strain chs7, stronger effect = lower value 0.92 | locus YIL125W, strain kgd1, stronger effect = lower value 1.01 | locus YJL115W, strain asf1, stronger effect = lower value 1.02 | locus YJL134W, strain LCB3, stronger effect = lower value 1.02 | locus YJL154C, strain vps35, stronger effect = lower value 1.01 | locus YJL168C, strain set2, stronger effect = lower value 1.01 | locus YJR066W, strain TOR1, stronger effect = lower value 0.911
0.596 (active) and 0.961 (inactive): locus YJL095W, strain BCK1, stronger effect = lower value
